Tests used:
Assay in all cases: log2 ratio of Biotin-Ahx-Ub-VS probe labelling (fragment/DMSO); higher = less target engagement (more negative = stronger competition), active = hit call of the paper (q ≤ 0.05, log2 ratio ≤ -1)
Conditions in all cases: compound concentration: 200 uM; treatment time: 3 h
[1] = target: USP34 (UniProt Q70CQ2)
Summary of the method: (§1)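 Labelled DUBs from HEK293T lysate were NeutrAvidin-enriched, digested with LysC and trypsin, and run by diaPASEF LC-MS/MS. Before that, each 495 µg sample in Tris/CHAPS/IGEPAL buffer with protease inhibitors was treated in triplicate with fragment at 200 µM or vehicle for 3 h, then with Biotin-Ahx-Ub-VS at 0.5 µM final for 1 h. Values are average log2 ratios of fragment over vehicle by unpaired t-test, based on global-median-normalised Spectronaut label-free quantities from proteins with ≥2 unique peptides.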

[2] = target: T1, USP36 (UniProt Q9P275)
T1 sequence (whole entry): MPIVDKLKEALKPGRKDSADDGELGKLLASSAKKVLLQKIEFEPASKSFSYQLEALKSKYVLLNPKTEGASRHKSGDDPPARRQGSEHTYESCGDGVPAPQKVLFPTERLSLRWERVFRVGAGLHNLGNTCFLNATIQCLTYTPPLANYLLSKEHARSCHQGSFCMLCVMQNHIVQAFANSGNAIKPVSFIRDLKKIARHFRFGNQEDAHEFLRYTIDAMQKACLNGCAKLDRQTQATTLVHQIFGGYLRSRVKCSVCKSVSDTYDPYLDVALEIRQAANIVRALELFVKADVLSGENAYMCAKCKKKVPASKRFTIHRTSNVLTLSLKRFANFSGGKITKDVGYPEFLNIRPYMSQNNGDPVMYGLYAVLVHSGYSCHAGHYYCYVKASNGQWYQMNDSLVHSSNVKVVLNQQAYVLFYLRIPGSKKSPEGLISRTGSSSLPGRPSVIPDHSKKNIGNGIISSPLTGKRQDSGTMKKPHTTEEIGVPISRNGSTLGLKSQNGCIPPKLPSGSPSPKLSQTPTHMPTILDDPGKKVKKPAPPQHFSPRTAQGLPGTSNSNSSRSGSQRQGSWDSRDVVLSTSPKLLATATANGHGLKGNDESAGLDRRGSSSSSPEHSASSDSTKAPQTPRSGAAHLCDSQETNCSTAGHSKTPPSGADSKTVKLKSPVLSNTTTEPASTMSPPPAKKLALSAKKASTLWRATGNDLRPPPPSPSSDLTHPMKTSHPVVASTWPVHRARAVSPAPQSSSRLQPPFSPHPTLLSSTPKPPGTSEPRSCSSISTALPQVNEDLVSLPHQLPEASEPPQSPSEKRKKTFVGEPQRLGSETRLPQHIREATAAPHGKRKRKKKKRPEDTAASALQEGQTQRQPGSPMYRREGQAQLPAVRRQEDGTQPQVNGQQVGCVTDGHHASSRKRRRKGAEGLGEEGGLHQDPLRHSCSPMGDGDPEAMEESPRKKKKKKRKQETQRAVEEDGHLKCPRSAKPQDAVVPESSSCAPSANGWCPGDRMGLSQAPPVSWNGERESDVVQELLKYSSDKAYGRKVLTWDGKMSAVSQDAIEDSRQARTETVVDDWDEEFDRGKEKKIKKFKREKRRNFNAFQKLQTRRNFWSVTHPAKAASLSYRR
Summary of the method: as §1

[3] = target: T2, USP38 (UniProt Q8NB14)
T2 sequence (whole entry): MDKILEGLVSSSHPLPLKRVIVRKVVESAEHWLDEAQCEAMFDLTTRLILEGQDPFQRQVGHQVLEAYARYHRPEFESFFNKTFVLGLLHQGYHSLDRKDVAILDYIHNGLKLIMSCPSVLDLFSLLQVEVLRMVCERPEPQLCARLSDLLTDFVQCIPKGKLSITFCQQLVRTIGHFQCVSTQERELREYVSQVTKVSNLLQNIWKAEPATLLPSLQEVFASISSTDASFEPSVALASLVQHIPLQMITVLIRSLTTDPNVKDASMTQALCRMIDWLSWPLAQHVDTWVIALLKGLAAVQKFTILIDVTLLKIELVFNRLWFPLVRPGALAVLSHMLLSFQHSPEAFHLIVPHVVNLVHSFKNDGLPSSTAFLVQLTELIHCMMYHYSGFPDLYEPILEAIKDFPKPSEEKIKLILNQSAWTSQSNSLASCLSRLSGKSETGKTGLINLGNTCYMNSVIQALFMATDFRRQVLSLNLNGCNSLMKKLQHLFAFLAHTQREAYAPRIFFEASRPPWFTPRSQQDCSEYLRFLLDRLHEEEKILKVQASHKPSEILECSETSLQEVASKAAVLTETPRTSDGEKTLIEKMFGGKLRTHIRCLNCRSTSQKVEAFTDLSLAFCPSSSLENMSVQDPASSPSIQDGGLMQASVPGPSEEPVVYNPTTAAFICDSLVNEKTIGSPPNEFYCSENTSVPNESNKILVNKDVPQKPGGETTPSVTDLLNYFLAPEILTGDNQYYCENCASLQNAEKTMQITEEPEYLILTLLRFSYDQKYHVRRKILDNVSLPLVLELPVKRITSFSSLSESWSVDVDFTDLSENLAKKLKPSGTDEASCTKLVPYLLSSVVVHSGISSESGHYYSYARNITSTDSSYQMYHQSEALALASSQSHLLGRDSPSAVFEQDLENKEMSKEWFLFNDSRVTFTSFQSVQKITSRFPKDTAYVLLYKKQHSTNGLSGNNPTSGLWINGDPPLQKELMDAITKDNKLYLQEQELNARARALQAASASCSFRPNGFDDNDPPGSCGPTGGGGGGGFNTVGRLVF
Summary of the method: as §1

[4] = target: T3, USP39 (UniProt Q53GS9)
T3 sequence (whole entry): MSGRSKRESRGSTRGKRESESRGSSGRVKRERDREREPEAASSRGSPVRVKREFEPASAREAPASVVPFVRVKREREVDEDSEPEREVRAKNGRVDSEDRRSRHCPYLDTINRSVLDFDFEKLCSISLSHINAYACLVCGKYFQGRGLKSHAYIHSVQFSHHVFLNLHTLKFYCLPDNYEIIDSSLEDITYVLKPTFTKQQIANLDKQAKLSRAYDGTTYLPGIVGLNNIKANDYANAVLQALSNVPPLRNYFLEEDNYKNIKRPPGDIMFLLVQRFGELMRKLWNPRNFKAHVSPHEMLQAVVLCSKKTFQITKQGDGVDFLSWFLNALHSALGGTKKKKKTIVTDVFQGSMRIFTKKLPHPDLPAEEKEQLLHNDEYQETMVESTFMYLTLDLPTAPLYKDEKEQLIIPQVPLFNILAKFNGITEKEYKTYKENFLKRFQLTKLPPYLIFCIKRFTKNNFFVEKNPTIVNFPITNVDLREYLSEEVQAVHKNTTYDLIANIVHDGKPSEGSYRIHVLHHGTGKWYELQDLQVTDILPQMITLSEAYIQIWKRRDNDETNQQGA
Summary of the method: as §1

[5] = target: T4, USP4 (UniProt Q13107)
T4 sequence (whole entry): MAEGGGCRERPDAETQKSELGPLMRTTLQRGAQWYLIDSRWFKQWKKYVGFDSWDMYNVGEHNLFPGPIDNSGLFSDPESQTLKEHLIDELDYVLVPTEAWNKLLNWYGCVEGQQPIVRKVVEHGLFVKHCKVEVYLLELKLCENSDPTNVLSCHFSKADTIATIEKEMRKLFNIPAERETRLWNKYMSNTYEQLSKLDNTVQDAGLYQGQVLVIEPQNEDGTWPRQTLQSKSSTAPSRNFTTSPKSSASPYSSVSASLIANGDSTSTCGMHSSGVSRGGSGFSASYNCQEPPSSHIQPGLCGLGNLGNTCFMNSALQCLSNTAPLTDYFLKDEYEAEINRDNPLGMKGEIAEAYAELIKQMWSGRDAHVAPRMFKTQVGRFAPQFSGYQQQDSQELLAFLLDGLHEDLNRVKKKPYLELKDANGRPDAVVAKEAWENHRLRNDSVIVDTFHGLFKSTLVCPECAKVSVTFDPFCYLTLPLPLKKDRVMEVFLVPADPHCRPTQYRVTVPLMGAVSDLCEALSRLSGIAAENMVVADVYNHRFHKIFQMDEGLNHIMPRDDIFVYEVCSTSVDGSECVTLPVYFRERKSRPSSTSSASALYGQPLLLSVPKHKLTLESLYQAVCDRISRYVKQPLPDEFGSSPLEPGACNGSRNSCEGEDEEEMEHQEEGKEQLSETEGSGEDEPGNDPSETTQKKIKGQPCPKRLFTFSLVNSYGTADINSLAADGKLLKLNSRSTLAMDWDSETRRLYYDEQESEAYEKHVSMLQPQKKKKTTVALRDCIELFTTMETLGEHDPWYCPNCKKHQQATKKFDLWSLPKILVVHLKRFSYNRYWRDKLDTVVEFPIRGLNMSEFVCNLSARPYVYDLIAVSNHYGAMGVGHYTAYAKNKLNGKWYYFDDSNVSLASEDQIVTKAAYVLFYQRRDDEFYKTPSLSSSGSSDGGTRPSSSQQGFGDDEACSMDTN
Summary of the method: as §1

Measured: log2 ratio of Biotin-Ahx-Ub-VS probe labelling

Chain of USP34 (Q70CQ2 whole entry, the tested form may be a part): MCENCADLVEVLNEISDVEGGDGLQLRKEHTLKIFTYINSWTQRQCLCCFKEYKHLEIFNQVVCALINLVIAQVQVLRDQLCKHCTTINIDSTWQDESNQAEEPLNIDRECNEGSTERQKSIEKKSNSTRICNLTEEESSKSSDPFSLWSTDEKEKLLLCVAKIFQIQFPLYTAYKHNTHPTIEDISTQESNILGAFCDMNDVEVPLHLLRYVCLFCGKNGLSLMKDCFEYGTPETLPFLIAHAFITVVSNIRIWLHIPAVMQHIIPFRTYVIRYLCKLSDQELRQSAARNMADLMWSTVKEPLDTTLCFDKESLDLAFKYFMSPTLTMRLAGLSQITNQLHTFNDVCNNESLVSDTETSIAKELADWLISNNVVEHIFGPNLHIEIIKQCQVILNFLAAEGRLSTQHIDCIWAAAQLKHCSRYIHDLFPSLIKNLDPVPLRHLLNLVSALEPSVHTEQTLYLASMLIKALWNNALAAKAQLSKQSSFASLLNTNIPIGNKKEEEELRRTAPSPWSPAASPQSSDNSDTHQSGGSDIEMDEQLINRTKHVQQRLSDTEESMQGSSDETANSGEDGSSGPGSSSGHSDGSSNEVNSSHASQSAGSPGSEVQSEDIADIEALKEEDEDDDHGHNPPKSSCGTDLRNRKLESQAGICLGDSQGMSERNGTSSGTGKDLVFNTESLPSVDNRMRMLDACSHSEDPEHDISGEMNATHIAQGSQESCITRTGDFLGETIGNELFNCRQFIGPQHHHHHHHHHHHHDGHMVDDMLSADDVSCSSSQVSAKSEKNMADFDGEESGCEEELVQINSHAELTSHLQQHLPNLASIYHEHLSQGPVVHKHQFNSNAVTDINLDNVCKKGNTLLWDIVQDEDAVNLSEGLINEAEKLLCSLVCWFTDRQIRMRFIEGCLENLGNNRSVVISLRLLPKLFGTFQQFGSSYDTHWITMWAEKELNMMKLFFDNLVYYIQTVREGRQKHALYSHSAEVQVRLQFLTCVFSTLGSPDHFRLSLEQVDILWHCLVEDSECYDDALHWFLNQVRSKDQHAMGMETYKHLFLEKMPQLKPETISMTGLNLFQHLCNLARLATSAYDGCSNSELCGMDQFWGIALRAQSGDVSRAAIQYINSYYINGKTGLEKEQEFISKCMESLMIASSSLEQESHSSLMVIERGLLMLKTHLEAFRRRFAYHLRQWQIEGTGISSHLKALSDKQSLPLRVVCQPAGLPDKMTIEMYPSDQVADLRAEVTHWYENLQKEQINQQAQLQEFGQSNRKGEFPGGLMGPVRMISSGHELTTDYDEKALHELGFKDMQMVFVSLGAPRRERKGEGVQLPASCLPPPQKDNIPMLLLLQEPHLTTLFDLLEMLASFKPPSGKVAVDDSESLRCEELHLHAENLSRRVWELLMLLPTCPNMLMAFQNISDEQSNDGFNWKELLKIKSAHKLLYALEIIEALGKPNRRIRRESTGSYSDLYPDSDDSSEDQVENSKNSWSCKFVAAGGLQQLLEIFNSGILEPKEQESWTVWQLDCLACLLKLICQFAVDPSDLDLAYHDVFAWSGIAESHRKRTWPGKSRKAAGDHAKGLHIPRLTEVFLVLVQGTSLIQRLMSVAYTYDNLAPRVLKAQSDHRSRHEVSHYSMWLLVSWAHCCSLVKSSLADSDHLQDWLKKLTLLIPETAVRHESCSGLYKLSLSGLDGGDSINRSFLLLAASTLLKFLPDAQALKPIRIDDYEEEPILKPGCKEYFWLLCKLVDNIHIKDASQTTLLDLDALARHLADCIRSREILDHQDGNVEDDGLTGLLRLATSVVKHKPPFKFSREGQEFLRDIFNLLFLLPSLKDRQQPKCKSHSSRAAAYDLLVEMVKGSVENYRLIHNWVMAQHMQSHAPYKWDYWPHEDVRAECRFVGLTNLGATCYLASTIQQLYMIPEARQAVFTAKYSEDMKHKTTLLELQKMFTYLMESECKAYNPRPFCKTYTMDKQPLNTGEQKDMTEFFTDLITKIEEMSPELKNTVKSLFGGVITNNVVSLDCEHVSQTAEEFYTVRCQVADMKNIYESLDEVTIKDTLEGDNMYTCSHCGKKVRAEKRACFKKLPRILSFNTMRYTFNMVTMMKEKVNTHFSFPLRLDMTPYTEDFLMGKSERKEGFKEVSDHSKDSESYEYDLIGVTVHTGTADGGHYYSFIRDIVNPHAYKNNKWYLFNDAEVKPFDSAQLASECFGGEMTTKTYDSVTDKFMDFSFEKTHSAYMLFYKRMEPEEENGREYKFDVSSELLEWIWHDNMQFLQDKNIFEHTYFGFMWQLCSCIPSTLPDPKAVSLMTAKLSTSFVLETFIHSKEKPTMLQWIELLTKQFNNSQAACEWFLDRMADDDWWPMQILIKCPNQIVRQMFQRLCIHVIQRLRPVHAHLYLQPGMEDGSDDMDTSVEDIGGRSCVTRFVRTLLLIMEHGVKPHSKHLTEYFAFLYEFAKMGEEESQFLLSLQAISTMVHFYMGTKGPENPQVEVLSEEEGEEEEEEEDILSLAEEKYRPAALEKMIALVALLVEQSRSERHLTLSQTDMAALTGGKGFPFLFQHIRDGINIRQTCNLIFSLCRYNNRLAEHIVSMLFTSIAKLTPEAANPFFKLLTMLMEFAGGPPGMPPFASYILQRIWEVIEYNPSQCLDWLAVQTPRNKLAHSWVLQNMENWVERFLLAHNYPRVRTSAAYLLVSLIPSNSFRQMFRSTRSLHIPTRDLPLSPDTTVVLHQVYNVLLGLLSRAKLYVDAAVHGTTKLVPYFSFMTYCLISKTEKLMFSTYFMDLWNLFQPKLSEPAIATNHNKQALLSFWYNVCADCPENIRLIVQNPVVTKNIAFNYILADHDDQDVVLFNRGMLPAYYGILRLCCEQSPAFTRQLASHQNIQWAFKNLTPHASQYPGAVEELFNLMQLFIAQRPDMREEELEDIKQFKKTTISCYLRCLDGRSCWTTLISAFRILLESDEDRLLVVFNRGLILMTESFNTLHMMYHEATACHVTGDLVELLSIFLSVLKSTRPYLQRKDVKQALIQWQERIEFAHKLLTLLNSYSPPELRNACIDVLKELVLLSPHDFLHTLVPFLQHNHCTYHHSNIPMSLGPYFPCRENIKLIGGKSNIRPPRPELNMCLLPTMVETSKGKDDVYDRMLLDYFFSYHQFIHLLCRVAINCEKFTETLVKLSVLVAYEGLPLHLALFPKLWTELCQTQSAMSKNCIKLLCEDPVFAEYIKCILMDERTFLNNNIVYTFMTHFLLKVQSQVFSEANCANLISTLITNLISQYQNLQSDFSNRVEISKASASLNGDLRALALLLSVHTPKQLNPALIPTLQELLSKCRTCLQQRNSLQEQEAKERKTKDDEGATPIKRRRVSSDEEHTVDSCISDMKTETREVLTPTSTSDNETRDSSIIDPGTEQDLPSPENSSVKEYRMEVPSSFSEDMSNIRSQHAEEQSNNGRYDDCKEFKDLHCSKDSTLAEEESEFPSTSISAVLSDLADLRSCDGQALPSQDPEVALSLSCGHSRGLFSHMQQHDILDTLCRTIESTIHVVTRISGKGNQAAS

NC(=O)C(Cc1ccccc1)NC(=O)CCl (stereo not given)
inactive: [1] -0.217 | [2] 0.0618 | [3] -0.0263 | [4] -0.257 | [5] 0.0089

— the supplement of paper PMC11732987, “Enantioselective OTUD7B fragment discovery through chemoproteomics screening and high-throughput optimisation” (Communications Chemistry, 2025)
